Data from PubChem BioAssay (NCATS).
Inconclusive results are not listed. The source made the active and inactive calls. Unless noted, calls follow the shape of the dose curve; as a rule, active = well fitted curve in the direction sought with a large enough effect; inconclusive = small, poorly fitted or top-dose-only effect, or another doubt; inactive = no such curve, though single readings can be large; an effect the other way counts as inactive or inconclusive.

Experiments:
[1] = target: Luciferin 4-monooxygenase (Photinus pyralis) (UniProt P08659); assay: Primary firefly luciferase (FLuc) qHTS assay for identification of artifact compounds. (AID 1845220); conditions: purified firefly luciferase, luminescence, 5 min; series mostly up to 54.1 µM; also: nearly all actives have a fitted effect of over 60% in size
In short: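 Reaction readout was CCD-imaged luminescence, taken 5 min after adding 10 nM purified firefly enzyme to compound-treated wells holding 10 uM luciferin and ATP in pH 7.6 buffer.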

[2] = Primary fluorescence-based thiol-reactive (MSTI) qHTS assay for identification of artifact compounds. (AID 1845221); conditions: MSTI thiol-reactivity probe, 1 h; series mostly up to 53.8 µM;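 also: thiol-reactive compounds lower the probe fluorescence signal; nearly all actives have a fitted effect of over 65% in size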
In short: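 Reactivity toward the thiol probe MSTI (4 uM) is scored by fluorescence at Ex/Em 525/598 nm after 1 h at room temperature. Acetyl-MSTI and MSTI define the activity scale.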

[3] = tested on: Nanoluciferase (engineered Oplophorus gracilirostris luciferase); assay: Primary Nanoluciferase (NLuc) qHTS assay for identification of artifact compounds. (AID 1845222); conditions: NLuc-conditioned medium, Nano-Glo luminescence, 5 min; series mostly up to 54.1 µM; also: potency is read from the fitted curve at half-maximal effect;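 as to activity, negative = inhibition: NLuc secreted into diluted conditioned medium of S16 cells; 0% = DMSO and -100% = no enzyme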
In short: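 Concentration-response data were obtained by luminescence after 5 min with Nano-Glo substrate at 1:100. The enzyme was diluted S16 NLuc-expressing cell medium, preincubated with compound for 15 min at RT. Curves were fitted with a 4-parameter Hill model.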

[4] = Primary redox qHTS assay for identification of artifact compounds. (AID 1845223); conditions: Amplex Red/HRP redox cycling with DTT, fluorescence; series mostly up to 53.8 µM;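 also: 0% = DMSO and 100% = reference compound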
In short: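 Amplex Red (25 uM) and HRP (250 mU/mL) in HBSS, with compounds for 15 min, then 250 uM DTT for 30 min, room temperature, dark. Fluorescence 525/598 nm read; normalized to DMSO and 10 uM DA3003; Hill fit.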

[5] = target: Cytochrome P450 3A4 (Homo sapiens) (UniProt P08684); assay: qHTS for inhibitors of CYP3A4 against the NCATS DSHEA and TCM libraries (AID 1919971); conditions: recombinant CYP3A4 enzyme activity, luminescence qHTS; series mostly up to 34.1 µM;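 also: % is scaled to controls: 0 for no effect and ±100 for the full control effect; inhibition lowers luminescence from luciferin made by CYP3A4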
In short: (§1)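 Luminescent P450-Glo readout. Enzyme plus pro-luciferin substrate in manufacturer buffer (typically 100 mM KPO4); 15 min RT preincubation; 1x NADPH regenerating system, 30-45 min RT in the dark; detection reagent 30 min.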

[6] = target: Cytochrome P450 2D6 (Homo sapiens) (UniProt P10635); assay: qHTS for inhibitors of CYP2D6 against the NCATS DSHEA and TCM libraries (AID 1919972); conditions: CYP2D6 enzymatic inhibition, luminescence qHTS; series mostly up to 34.1 µM; also: % is scaled to controls: 0 for no effect and ±100 for the full control effect
In short: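 Steps: enzyme plus luciferin substrate dispensed; test substances pinned; 15 min RT; 1x NADPH regenerating solution added, 30–45 min RT protected from light; detection reagent, 30 min RT; luminescence measured. Minus-enzyme wells as background.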

[7] = target: Cytochrome P450 2C9 (Homo sapiens) (UniProt P11712); assay: qHTS for inhibitors of CYP2C9 against the NCATS DSHEA and TCM libraries (AID 1919973); conditions: recombinant CYP2C9 enzyme activity, luminescence; series mostly up to 34.1 µM;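 also: luminogenic pro-luciferin CYP2C9 substrate turned into luciferin with NADPH regeneration; % is scaled to controls: 0 for no effect and ±100 for the full control effect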
In short: as §1

[8] = target: Cytochrome P450 2C19 (Homo sapiens) (UniProt P33261); assay: qHTS for inhibitors of CYP2C19 against the NCATS DSHEA and TCM libraries (AID 1919974); conditions: CYP2C19 enzyme inhibition, luminescence qHTS; series mostly up to 34.1 µM;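 also: luminescence from luciferin released by CYP2C19 oxidation of a pro-luciferin substrate; % is scaled to controls: 0 for no effect and ±100 for the full control effect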
In short: as §1

[9] = KB-3-1 P-gp reporter qHTS against the NCATS DSHEA and TCM libraries (AID 1919975); conditions: KB-3-1 parental cells, CellTiter-Glo luminescence viability, 72 h; series mostly up to 26.1 µM; also: 0% is about no effect
In short: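 CellTiter-Glo luminescence viability readout; KB-3-1 parental cells, 500/well, attached ~4 h, then compound for ~72 h, 37C, 5% CO2. Bortezomib intraplate control.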

[10] = qHTS Counterscreen for compound interference against the NCATS DSHEA and TCM libraries (AID 1919978); conditions: firefly luciferase detection reagent interference, luminescence;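 also: compounds preincubated with 1 µM D-luciferin or buffer before detection reagent; % of control where 0% means no effect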
In short: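 Luminescence counterscreen for detection-kit interference: compounds at 19.5 nM–39.8 uM final, 15 min RT with 1 uM D-luciferin or buffer only; detection reagent added, 30 min RT, then read.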

[11] = Dual reporter qHTS for agonist of Pregnane X Receptor (hPXR) against the NCATS DSHEA and TCM libraries: Fluorescence readout (AID 1920058); conditions: PXR dual reporter cells; series mostly up to 40 µM; also: 0% is about no effect
In short: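 hPXR-Luc HepG2 cells (2000/well) in phenol red-free medium with charcoal-stripped FBS attached for 5 h, then were exposed to compounds for about 24 h at 37 °C. Viability was read by CellTiter-Fluor fluorescence (Ex/Em 405/540 nm) after 1 h.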

[12] = target: Nuclear receptor subfamily 1 group I member 2 (Homo sapiens) (UniProt O75469); assay: Dual reporter qHTS for agonist of Pregnane X Receptor (hPXR) against the NCATS DSHEA and TCM libraries: Luminescence readout (AID 1920059); conditions: hPXR dual reporter cells, luciferase luminescence agonist; series mostly up to 40 µM; also: 0% is about no effect
In short: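 hPXR-LucHepG2 cells in phenol red-free DMEM with 5% charcoal-stripped FBS, 2000 cells/well, attached 5 h, then exposed 24 h at 37C to compounds; rifampicin as positive agonist control (2.8 nM–92 uM). Luciferase luminescence read.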

[13] = target: Nuclear receptor subfamily 1 group I member 2 (Homo sapiens) (UniProt O75469); assay: Dual reporter qHTS for antagonist of Pregnane X Receptor (hPXR) against the NCATS DSHEA and TCM libraries: Luminescence Readout (AID 1920060); conditions: hPXR dual reporter cells, luciferase luminescence, antagonist mode; series mostly up to 40 µM;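 also: HepG2 cells carrying hPXR luciferase reporter stimulated with rifampicin at 2 µM; 0% is about no effect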
In short: (§2)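 HepG2 hPXR-Luc, 2000 cells/well, charcoal-stripped FBS medium; 5 h attach; RIF 2 uM final; 24 h 37C/5% CO2; CellTiter-Fluor 1 h, fluor 405/540; ONE-Glo 30 min RT, lum.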

[14] = Dual reporter qHTS for antagonist of Pregnane X Receptor (hPXR) against the NCATS DSHEA and TCM libraries: Fluorescence Readout (AID 1920061); conditions: PXR dual reporter cells, antagonist mode; series mostly up to 40 µM; also: 0% is about no effect
In short: as §2

[15] = qHTS profiling for inhibitors of Plasmodium falciparum proliferation (AID 504749); also: nearly all actives have a fitted effect of over 60% in size; also: potency is read from the fitted curve at half-maximal effect;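 as to activity, negative = inhibition: 0% = DMSO vehicle and full inhibition = artemisinin control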; conditions: P. falciparum in erythrocytes, SYBR Green DNA, 72 h
In short: (§3)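 P. falciparum-infected erythrocytes (0.3% parasitemia, 2.5% hematocrit final) were exposed to compounds for 72 h at 37 C in 5% CO2, then lysed with SYBR Green buffer overnight at room temperature; parasite DNA fluorescence was normalized to artemisinin and DMSO controls.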

3D7 = assay: as above; conditions: P. falciparum in erythrocytes, SYBR Green DNA, 72 h; series mostly up to 28.7 µM
In short: as §3

7G8 = assay: as above; conditions: P. falciparum in erythrocytes, SYBR Green DNA, 72 h; series mostly up to 28.7 µM
In short: as §3

AA1029 = assay: as above; conditions: P. falciparum in erythrocytes, SYBR Green DNA, 72 h; series mostly up to 28.7 µM
In short: as §3

[16] = qHTS drug screen for cell cycle checkpoint inhibitors in PARPi-resistant BRCA-mutant ovarian cancer cell lines. (AID 1963452; calls by dose curve); conditions: PEO1/OlaR viability, CellTiter-Glo luminescence, 96 h, stronger effect = lower value
In short: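 PEO1, PEO4 and PEO1/OlaR ovarian cancer cells, 600 per well, exposed 96 h at 37C to a dilution series. Viability read by CellTiter-Glo luminescence, normalized to DMSO and empty wells; activity summarized as Z-AUC.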

[17] = at 28.7 µM (top of the series), parasite line A
[18] = at 28.7 µM (top of the series), parasite line B
[19] = at 12.8 µM (top of the series), parasite line A
[20] = at 12.8 µM (top of the series), parasite line B
[21] = measured here: PEO1 parental Z-AUC

Chain of Nuclear receptor subfamily 1 group I member 2 (Homo sapiens) (O75469 whole entry, looked up): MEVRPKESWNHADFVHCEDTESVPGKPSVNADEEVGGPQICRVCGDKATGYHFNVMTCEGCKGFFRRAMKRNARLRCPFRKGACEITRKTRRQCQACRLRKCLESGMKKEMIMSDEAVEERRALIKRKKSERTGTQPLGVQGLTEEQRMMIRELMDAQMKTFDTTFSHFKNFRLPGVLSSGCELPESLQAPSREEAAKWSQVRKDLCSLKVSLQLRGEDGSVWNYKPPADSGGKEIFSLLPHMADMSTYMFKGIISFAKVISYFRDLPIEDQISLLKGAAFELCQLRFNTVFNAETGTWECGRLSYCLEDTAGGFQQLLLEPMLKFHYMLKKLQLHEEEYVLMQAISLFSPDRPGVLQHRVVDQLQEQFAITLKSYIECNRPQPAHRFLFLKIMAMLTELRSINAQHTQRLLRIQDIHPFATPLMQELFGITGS
Chain of Cytochrome P450 2C9 (Homo sapiens) (P11712 whole entry, looked up): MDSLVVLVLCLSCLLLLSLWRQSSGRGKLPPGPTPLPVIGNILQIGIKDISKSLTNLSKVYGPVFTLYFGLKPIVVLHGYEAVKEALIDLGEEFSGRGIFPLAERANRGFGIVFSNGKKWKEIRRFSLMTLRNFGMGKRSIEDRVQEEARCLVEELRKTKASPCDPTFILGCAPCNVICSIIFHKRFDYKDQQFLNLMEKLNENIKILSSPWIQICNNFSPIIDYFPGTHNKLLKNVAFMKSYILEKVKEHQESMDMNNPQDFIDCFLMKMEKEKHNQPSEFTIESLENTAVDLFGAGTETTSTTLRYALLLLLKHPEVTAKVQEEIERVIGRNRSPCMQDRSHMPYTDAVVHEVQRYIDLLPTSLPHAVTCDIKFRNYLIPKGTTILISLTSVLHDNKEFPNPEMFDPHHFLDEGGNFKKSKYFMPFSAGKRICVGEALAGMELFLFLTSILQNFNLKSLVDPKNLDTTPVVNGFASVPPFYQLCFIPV
Chain of Cytochrome P450 3A4 (Homo sapiens) (P08684 whole entry, looked up): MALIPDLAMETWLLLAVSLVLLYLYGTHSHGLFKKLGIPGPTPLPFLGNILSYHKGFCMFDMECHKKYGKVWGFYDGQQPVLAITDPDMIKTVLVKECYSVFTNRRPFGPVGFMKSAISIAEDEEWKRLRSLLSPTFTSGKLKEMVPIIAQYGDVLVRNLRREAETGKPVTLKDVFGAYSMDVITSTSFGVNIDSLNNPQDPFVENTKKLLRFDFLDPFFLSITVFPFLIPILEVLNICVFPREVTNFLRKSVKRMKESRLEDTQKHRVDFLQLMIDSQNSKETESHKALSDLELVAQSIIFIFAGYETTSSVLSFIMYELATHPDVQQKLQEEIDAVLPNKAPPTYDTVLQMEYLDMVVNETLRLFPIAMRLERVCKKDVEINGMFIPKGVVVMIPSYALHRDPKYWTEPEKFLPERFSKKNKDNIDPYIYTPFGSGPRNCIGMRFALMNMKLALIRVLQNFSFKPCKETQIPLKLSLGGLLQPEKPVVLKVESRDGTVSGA
Chain of Cytochrome P450 2D6 (Homo sapiens) (P10635 whole entry, looked up): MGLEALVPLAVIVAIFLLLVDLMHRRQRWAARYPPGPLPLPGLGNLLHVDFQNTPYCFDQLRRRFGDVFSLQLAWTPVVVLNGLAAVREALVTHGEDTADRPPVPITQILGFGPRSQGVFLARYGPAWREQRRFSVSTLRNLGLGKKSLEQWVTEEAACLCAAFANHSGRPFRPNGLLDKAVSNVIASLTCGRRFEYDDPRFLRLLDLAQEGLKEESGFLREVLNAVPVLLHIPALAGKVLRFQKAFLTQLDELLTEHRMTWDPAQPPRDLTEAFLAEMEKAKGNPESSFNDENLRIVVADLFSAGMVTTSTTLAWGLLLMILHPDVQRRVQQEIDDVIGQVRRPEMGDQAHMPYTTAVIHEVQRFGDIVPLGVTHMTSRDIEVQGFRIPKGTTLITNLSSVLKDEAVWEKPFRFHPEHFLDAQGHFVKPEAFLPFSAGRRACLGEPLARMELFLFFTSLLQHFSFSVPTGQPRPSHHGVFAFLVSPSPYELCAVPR
Chain of Cytochrome P450 2C19 (Homo sapiens) (P33261 whole entry, looked up): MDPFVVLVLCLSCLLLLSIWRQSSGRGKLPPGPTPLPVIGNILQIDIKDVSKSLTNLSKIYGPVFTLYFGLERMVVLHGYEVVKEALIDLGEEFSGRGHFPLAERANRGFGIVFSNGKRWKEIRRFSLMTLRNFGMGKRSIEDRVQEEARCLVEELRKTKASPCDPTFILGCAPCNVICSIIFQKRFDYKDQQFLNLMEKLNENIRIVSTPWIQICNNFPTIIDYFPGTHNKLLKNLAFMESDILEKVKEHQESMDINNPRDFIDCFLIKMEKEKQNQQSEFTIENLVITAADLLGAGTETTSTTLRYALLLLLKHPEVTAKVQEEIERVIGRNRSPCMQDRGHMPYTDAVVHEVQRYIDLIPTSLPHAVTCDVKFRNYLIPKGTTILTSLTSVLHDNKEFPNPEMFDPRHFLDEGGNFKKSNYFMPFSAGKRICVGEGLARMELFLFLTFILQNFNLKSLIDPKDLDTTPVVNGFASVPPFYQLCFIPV

CN1[C@@H]2CC[C@H]1CC(OC(=O)c1c[nH]c3ccccc13)C2 (stereo partly drawn)
inactive: outcome [1] | Potency [2] | Potency [3] | outcome [4]

O=c1ccc2ccccc2o1
inactive: outcome [5] | outcome [6] | outcome [7] | Potency [8] | outcome [9] | max response [10] 0.354% | outcome [11] | outcome [12] | outcome [13] | outcome [14] | activity, negative = inhibition [15, 17] 10.1% | activity, negative = inhibition [15, 18] 1.35% | Potency (3D7) | Potency (7G8) | Potency (AA1029)

CC(C)(C)CC(C)(C)c1ccc(OCCOCC[N+](C)(C)Cc2ccccc2)cc1
inactive: outcome [1] | Potency [2] | Potency [3] | outcome [4]
active: Potency ([15]; parasite line A) 3.55 µM | Potency ([15]; parasite line B) 5.01 µM | Potency (3D7) 1.78 µM | Potency (7G8) 1.58 µM | Potency (AA1029) 4.47 µM

CN1CCN(C(c2ccccc2)c2ccccc2)CC1
inactive: outcome [1] | Potency [3] | outcome [4] | activity, negative = inhibition [15, 19] 3.5% | activity, negative = inhibition [15, 20] -5.02% | Potency (3D7)

Cc1ccc(C(=O)C(C)CN2CCCCC2)cc1 (stereo not drawn)
inactive: outcome [1] | Potency [2] | Potency [3] | outcome [4] | activity, negative = inhibition [15, 17] 1.87% | activity, negative = inhibition [15, 18] 6.22% | Potency (3D7) | Potency (AA1029)
active: Potency (7G8) 11.2 µM

CC(=O)OCC(=O)[C@@]1(O)[C@H](C)C[C@H]2[C@@H]3CCC4=CC(=O)C=C[C@]4(C)[C@@]3(F)[C@@H](O)C[C@@]21C
inactive: outcome [1] | Potency [2] | Potency [3]

CC(C)(C)NC(=O)[C@@H]1CN(Cc2cccnc2)CCN1C[C@@H](O)C[C@@H](Cc1ccccc1)C(=O)N[C@H]1c2ccccc2C[C@H]1O
inactive: outcome [1] | Potency [2] | Potency [3] | outcome [4]

CC(=O)O[C@]1(C(C)=O)CC[C@H]2[C@@H]3C[C@H](C)C4=CC(=O)CC[C@]4(C)[C@H]3CC[C@@]21C
inactive: outcome [1] | Potency [2] | Potency [3] | outcome [4] | Z-AUC [16] -1.26
-0.257: Z-AUC [16, 21]
0.0735: Z-AUC ([16]; measured here: PEO4 Z-AUC)

NC(=NCCCCCCN=C(N)/N=C(\N)Nc1ccc(Cl)cc1)/N=C(\N)Nc1ccc(Cl)cc1
active: Potency ([15]; parasite line A) 3.16 µM | Potency ([15]; parasite line B) 3.98 µM | Potency (3D7) 1.41 µM | Potency (7G8) 0.251 µM | Potency (AA1029) 1 µM
inactive: outcome [1] | Potency [2] | Potency [3] | outcome [4]

Cc1cc2c(cc1CC(=O)c1sccc1S(=O)(=O)Nc1onc(C)c1Cl)OCO2
inactive: outcome [1] | outcome [4] | Z-AUC [16] 0.64
0.661: Z-AUC ([16]; measured here: PEO4 Z-AUC)
0.98: Z-AUC [16, 21]
active: Potency [3] 16.9 µM

O=c1[nH]c(=O)n([C@H]2CCCO2)cc1F
inactive: outcome [1] | Potency [2] | Potency [3] | outcome [4]

COc1cccc(OC)c1C(=O)N[C@@H]1C(=O)N2[C@@H]1SC(C)(C)[C@@H]2C(=O)O
inactive: outcome [1] | Potency [2] | Potency [3]

O=C(OCCOCCO)c1ccccc1Nc1cccc(C(F)(F)F)c1
inactive: outcome [1] | Potency [2] | Potency [3] | outcome [4] | activity, negative = inhibition [15, 19] 9.49% | activity, negative = inhibition [15, 20] 3.82% | Potency (3D7) | Potency (7G8) | Potency (AA1029)

CC(=O)OCC(=O)[C@@]1(O)CC[C@H]2[C@@H]3CCC4=CC(=O)C=C[C@]4(C)[C@H]3[C@@H](O)C[C@@]21C
0.219: Z-AUC ([16]; measured here: PEO4 Z-AUC)
1.1: Z-AUC [16, 21]
inactive: outcome [1] | Potency [2] | Potency [3] | outcome [4] | Z-AUC [16] -0.27

Nc1ccc(C(=O)O)cc1
inactive: outcome [5] | outcome [6] | outcome [7] | outcome [9] | max response [10] -2.08% | outcome [11] | outcome [12] | outcome [14] | activity, negative = inhibition [15, 17] -7.02% | activity, negative = inhibition [15, 18] 4.76% | Potency (3D7) | Potency (7G8) | Potency (AA1029)

OC[C@H]1O[C@H](O[C@]2(CCl)O[C@H](CCl)[C@@H](O)[C@@H]2O)[C@H](O)[C@@H](O)[C@H]1Cl
inactive: outcome [1] | Potency [2] | Potency [3] | outcome [4]

Cc1nc2n(c(=O)c1CCN1CCC(c3noc4cc(F)ccc34)CC1)CCC[C@H]2O
inactive: outcome [1] | Potency [2] | Potency [3] | outcome [4]

CCCCS(=O)(=O)N[C@@H](Cc1ccc(OCCCCC2CCNCC2)cc1)C(=O)O
inactive: outcome [1] | Potency [2] | Potency [3] | outcome [4]

C#C[C@]1(OC(C)=O)CC[C@H]2[C@@H]3CCC4=C[C@@H](OC(C)=O)CC[C@@H]4[C@H]3CC[C@@]21C
inactive: outcome [1] | Potency [2] | Potency [3] | outcome [4] | activity, negative = inhibition [15, 17] -15% | activity, negative = inhibition [15, 18] -19.2% | Potency (3D7) | Potency (7G8) | Potency (AA1029)

Cc1ccccc1C(=O)Nc1ccc(C(=O)N2CCCC(N(C)C)c3ccccc32)cc1 (stereo not drawn)
inactive: outcome [1] | Potency [2] | Potency [3] | outcome [4]

Cc1ccc(Nc2c(F)cccc2Cl)c(CC(=O)O)c1
inactive: outcome [1] | Potency [3] | outcome [4]

C=CCc1ccc(O)c(OC)c1
inactive: outcome [7] | outcome [9] | max response [10] -2.5% | outcome [11] | outcome [12] | outcome [13] | outcome [14] | activity, negative = inhibition [15, 17] 9.84% | activity, negative = inhibition [15, 18] 1.91% | Potency (3D7) | Potency (7G8) | Potency (AA1029)
